# Out of some 5,500 compounds screened, about 2,000 (36%) were called active. Not shown: some 18% with an inconclusive outcome. This is one part of the list. A number with no mark means an inactive call. Cut-off read from the data, not from the text of the source: active = normalized growth mostly below about 0.91 (no sharp cut-off); inconclusive = no clear call, values can overlap the other calls; inactive = mostly above about 0.92.
# Assay: chemical genetic growth profiling, strain panel (AID 1159580);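 note: tested at 20 µM; growth read once vehicle control cultures reached saturation at 30 °C; 1 = growth at the plate median or of vehicle wells; lower values mean less growth of the strain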
# Details: S. cerevisiae deletion strains, growth OD
compound,measurement,setting,value
NCCc1cc(O)c(O)cc1O,normalized growth,"locus YAL021C, strain ccr4, hits give low values",0.856 (active)
same,normalized growth,"locus YAL026C, strain drs2, hits give low values",0.924
same,normalized growth,"locus YAL030W, strain snc1, hits give low values",0.938
same,normalized growth,"locus YBL061C, strain skt5, hits give low values",0.948
same,normalized growth,"locus YBR009C, strain hhf1, hits give low values",0.963
same,normalized growth,"locus YBR023C, strain chs3, hits give low values",0.94
same,normalized growth,"locus YBR171W, strain sec66, hits give low values",0.983
same,normalized growth,"locus YBR231C, strain swc5, hits give low values",0.884 (active)
same,normalized growth,"locus YBR279W, strain paf1, hits give low values",0.948
same,normalized growth,"locus YCL011C, strain gbp2, hits give low values",0.96
same,normalized growth,"locus YCL016C, strain dcc1, hits give low values",0.962
same,normalized growth,"locus YCL061C, strain MRC1, hits give low values",0.934
same,normalized growth,"locus YCL069W, strain vba3, hits give low values",0.966
same,normalized growth,"locus YCR088W, strain abp1, hits give low values",0.999
same,normalized growth,"locus YDL005C, strain med2, hits give low values",1.01
same,normalized growth,"locus YDL040C, strain nat1, hits give low values",0.995
same,normalized growth,"locus YDR001C, strain nth1, hits give low values",1
same,normalized growth,"locus YDR069C, strain doa4, hits give low values",0.833 (active)
same,normalized growth,"locus YDR137W, strain rgp1, hits give low values",0.993
same,normalized growth,"locus YDR159W, strain sac3, hits give low values",1.02
same,normalized growth,"locus YDR195W, strain ref2",0.97
same,normalized growth,"locus YDR297W, strain sur2, hits give low values",0.941
same,normalized growth,"locus YDR334W, strain swr1, hits give low values",0.951
same,normalized growth,"locus YDR335W, strain msn5, hits give low values",0.924
same,normalized growth,"locus YDR392W, strain spt3, hits give low values",0.882
same,normalized growth,"locus YEL003W, strain gim4, hits give low values",0.908 (active)
same,normalized growth,"locus YEL037C, strain rad23, hits give low values",0.964
same,normalized growth,"locus YEL061C, strain CIN8 (second series), hits give low values",0.987
same,normalized growth,"locus YER015W, strain faa2, hits give low values",0.887 (active)
same,normalized growth,"locus YER016W, strain bim1, hits give low values",0.967
same,normalized growth,"locus YER111C, strain swi4, hits give low values",0.966
same,normalized growth,"locus YER155C, strain BEM2 (second series), hits give low values",0.847 (active)
same,normalized growth,"locus YFR010W, strain ubp6, hits give low values",0.921
same,normalized growth,"locus YGL167C, strain pmr1, hits give low values",0.976
same,normalized growth,"locus YGL173C, strain kem1, hits give low values",0.838 (active)
same,normalized growth,"locus YGL227W, strain vid30, hits give low values",1.01
same,normalized growth,"locus YGL240W, strain doc1, hits give low values",0.917
same,normalized growth,"locus YGL253W, strain hxk2, hits give low values",0.963
same,normalized growth,"locus YHR013C, strain ard1, hits give low values",0.954
same,normalized growth,"locus YHR027C, strain rpn1, hits give low values",0.9 (active)
same,normalized growth,"locus YHR030C, strain SLT2, hits give low values",0.975
same,normalized growth,"locus YHR079C, strain IRE1, hits give low values",0.938
same,normalized growth,"locus YHR142W, strain chs7, hits give low values",0.949
same,normalized growth,"locus YJL092W, strain hpr5, hits give low values",0.953
same,normalized growth,"locus YJL095W, strain BCK1 (second series), hits give low values",0.964
same,normalized growth,"locus YJL095W, strain BCK1, hits give low values",0.989
same,normalized growth,"locus YJL115W, strain asf1, hits give low values",0.984
same,normalized growth,"locus YJL129C, strain trk1, hits give low values",1.09
same,normalized growth,"locus YJL154C, strain vps35, hits give low values",1.01
same,normalized growth,"locus YJL164C, strain tpk1, hits give low values",0.914 (active)
same,normalized growth,"locus YJL166W, strain qcr8, hits give low values",0.877 (active)
same,normalized growth,"locus YJR066W, strain TOR1, hits give low values",0.919
same,normalized growth,"locus YKL160W, strain elf1, hits give low values",0.945
same,normalized growth,"locus YKR026C, strain gcn3, hits give low values",0.997
same,normalized growth,"locus YKR091W, strain srl3, hits give low values",1
same,normalized growth,"locus YLL001W, strain dnm1, hits give low values",0.921
same,normalized growth,"locus YLL026W, hits give low values",0.933
same,normalized growth,"locus YLL041C, strain sdh2, hits give low values",1.01
same,normalized growth,"locus YLR027C, strain aat2, hits give low values",0.931
same,normalized growth,"locus YLR113W, strain HOG1, hits give low values",1
same,normalized growth,"locus YLR221C, strain rsa3, hits give low values",0.939
same,normalized growth,"locus YLR258W, strain gsy2, hits give low values",0.964
same,normalized growth,"locus YLR262C, strain YPT6 (second series), hits give low values",0.901
same,normalized growth,"locus YLR320W, strain mms22, hits give low values",0.884
same,normalized growth,"locus YLR342W, strain FKS1, hits give low values",0.861 (active)
same,normalized growth,"locus YLR357W, strain rsc2, hits give low values",0.901
same,normalized growth,"locus YLR370C, strain arc18, hits give low values",0.931
same,normalized growth,"locus YLR384C, strain iki3, hits give low values",0.981
same,normalized growth,"locus YML120C, strain ndi1, hits give low values",0.95
same,normalized growth,"locus YMR058W, strain fet3, hits give low values",0.697 (active)
same,normalized growth,"locus YMR125W, strain sto1, hits give low values",1.01
same,normalized growth,"locus YMR129W, hits give low values",0.991
same,normalized growth,"locus YMR205C, strain PFK2, hits give low values",0.943
same,normalized growth,"locus YMR231W, strain pep5, hits give low values",0.98
same,normalized growth,"locus YNL071W, strain lat1, hits give low values",0.952
same,normalized growth,"locus YNL183C, strain NPR1, hits give low values",0.956
same,normalized growth,"locus YNL209W, strain ssb2, hits give low values",0.899 (active)
same,normalized growth,"locus YNL248C, strain rpa49, hits give low values",0.807 (active)
same,normalized growth,"locus YNL322C, strain KRE1 (second series), hits give low values",0.995
same,normalized growth,"locus YNR049C, strain mso1, hits give low values",0.987
same,normalized growth,"locus YOR001W, strain rrp6, hits give low values",0.934
same,normalized growth,"locus YOR070C, strain gyp1, hits give low values",0.965
same,normalized growth,"locus YOR080W, strain dia2, hits give low values",0.937
same,normalized growth,"locus YOR083W, strain WHI5, hits give low values",0.896
same,normalized growth,"locus YOR106W, strain vam3, hits give low values",0.805 (active)
same,normalized growth,"locus YOR231W, strain MKK1, hits give low values",0.994
same,normalized growth,"locus YOR265W, strain rbl2, hits give low values",0.966
same,normalized growth,"locus YOR270C, strain vph1, hits give low values",0.951
same,normalized growth,"locus YOR290C, strain snf2, hits give low values",0.948
same,normalized growth,"locus YPL051W, strain arl3, hits give low values",0.854 (active)
same,normalized growth,"locus YPL078C, strain atp4, hits give low values",0.931
same,normalized growth,"locus YPL106C, strain sse1, hits give low values",0.847 (active)
same,normalized growth,"locus YPL240C, strain hsp82, hits give low values",0.985
same,normalized growth,"locus YPL256C, strain CLN2, hits give low values",0.971
NC(Cc1cc(O)c(O)cc1O)C(=O)O (stereo not given),normalized growth,"locus YAL040C, strain CLN3, hits give low values",1
same,normalized growth,"locus YCL061C, strain MRC1 (second series), hits give low values",0.967
same,normalized growth,"locus YDR363W, strain ESC2, hits give low values",0.977
same,normalized growth,"locus YER002W, strain NOP16, hits give low values",1.01
same,normalized growth,"locus YGR078C, strain PAC10, hits give low values",0.979
same,normalized growth,"locus YJR075W, strain HOC1, hits give low values",0.956
same,normalized growth,"locus YNL128W, strain TEP1, hits give low values",0.976
same,normalized growth,"locus YNL197C, strain WHI3, hits give low values",0.98
same,normalized growth,"locus YNL224C, strain SQS1, hits give low values",1.03
same,normalized growth,"locus YNL322C, strain KRE1, hits give low values",0.942
same,normalized growth,"locus YOR083W, strain WHI5 (second series), hits give low values",1.01

# Reference: PubChem BioAssay AID1159580 (chemical genetic matrix, 2015)
